# Values joined by “and” are separate entries in the source; they are usually repeats but may differ in a detail not shown here. Identical values can stand only once.
# What was measured:
# Assay in all cases: thermal shift delta Tm vs DMSO control; higher = stronger stabilization (binding)
# Conditions in all cases: 12.5 µM; protein concentration 2 µM
# LOC_OS01G01410-cb001 = test system: LOC_OS01G01410-cb001
# How it was run: (§1)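 Thermal shift values come from differential scanning fluorimetry on purified rice kinase domains made in E. coli, with melting temperatures obtained from Boltzmann fits. Samples of 19.5 μl held 2 μM kinase, 100 mM potassium phosphate pH 7.5, 150 mM NaCl, 10% glycerol, 5 × SYPRO Orange and compound in DMSO, and were heated from 25°C to 95°C at 0.05°C/s. Each shift is a triplicate mean relative to the DMSO-only protein sample.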
# LOC_OS01G02750-cb003 = test system: LOC_OS01G02750-cb003
# How it was run: as §1
# LOC_OS01G10900-cb004 = test system: LOC_OS01G10900-cb004
# How it was run: as §1
# LOC_OS01G13800-cb001 = test system: LOC_OS01G13800-cb001
# How it was run: as §1
# LOC_OS01G14860-cb001 = test system: LOC_OS01G14860-cb001
# How it was run: as §1
# LOC_OS01G21960-cb002 = test system: LOC_OS01G21960-cb002
# How it was run: as §1
# LOC_OS01G39600-cb002 = test system: LOC_OS01G39600-cb002
# How it was run: as §1
# LOC_OS01G48390-cb002 = test system: LOC_OS01G48390-cb002
# How it was run: as §1
# LOC_OS01G51400-cb002 = test system: LOC_OS01G51400-cb002
# How it was run: as §1
# LOC_OS01G52050-cb004 = test system: T1, LOC_OS01G52050-cb004
# T1 sequence (whole entry): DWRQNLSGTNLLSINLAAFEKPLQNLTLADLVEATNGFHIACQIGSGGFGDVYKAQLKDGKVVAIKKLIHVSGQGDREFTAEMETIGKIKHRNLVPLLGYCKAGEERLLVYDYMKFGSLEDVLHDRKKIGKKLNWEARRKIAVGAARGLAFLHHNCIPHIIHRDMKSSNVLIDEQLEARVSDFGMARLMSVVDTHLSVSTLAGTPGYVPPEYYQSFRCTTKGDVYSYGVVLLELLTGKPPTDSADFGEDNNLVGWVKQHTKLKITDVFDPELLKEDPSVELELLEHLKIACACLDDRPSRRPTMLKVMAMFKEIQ
# How it was run: as §1
# 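Note: purified Escherichia coli-expressed rice kinase domain construct.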
Compound,thermal shift delta Tm (LOC_OS01G01410-cb001),thermal shift delta Tm (LOC_OS01G02750-cb003),thermal shift delta Tm (LOC_OS01G10900-cb004),thermal shift delta Tm (LOC_OS01G13800-cb001),thermal shift delta Tm (LOC_OS01G14860-cb001),thermal shift delta Tm (LOC_OS01G21960-cb002),thermal shift delta Tm (LOC_OS01G39600-cb002),thermal shift delta Tm (LOC_OS01G48390-cb002),thermal shift delta Tm (LOC_OS01G51400-cb002),thermal shift delta Tm (LOC_OS01G52050-cb004)
COc1cc2nccc(Oc3ccc(NC(=O)C4(C(=O)Nc5ccc(F)cc5)CC4)cc3)c2cc1OC [Cabozantinib malate (XL184)],0.01 °C,0.45 °C,0.03 °C,0.12 °C,0.34 °C,0.57 °C,0.26 °C,3.62 °C,0.63 °C,0.38 °C
O=c1c(O)c(-c2ccc(O)c(O)c2)oc2cc(O)cc(O)c12 [Quercetin],3.05 °C,7.25 °C,1.68 °C,1.97 °C,3.55 °C,3.4 °C,6.51 °C,2.95 °C,1.5 °C,6.25 °C
CCCNC(=O)c1cn2ncnc(Nc3cc(C(=O)NC4CC4)ccc3C)c2c1C,0.17 °C,0.08 °C,-0.05 °C,-0.27 °C,0.01 °C,-0.06 °C,0.07 °C,-0.01 °C,0.04 °C,0.26 °C
Cc1c(C(=O)Nc2ccc(Oc3ccnc4[nH]cc(-c5ccccc5)c34)c(F)c2)c(=O)n(-c2ccc(F)cc2)n1C,0.66 °C,2.79 °C,1.91 °C,0.84 °C,0.67 °C,1.55 °C,2.37 °C,1.72 °C,0.78 °C,2.8 °C
CO[C@@H](C(=O)N1Cc2[nH]nc(NC(=O)c3ccc(N4CCN(C)CC4)cc3)c2C1)c1ccccc1,3 °C,1.69 °C,6.13 °C,-0.31 °C,0.54 °C,0.38 °C,1.14 °C,3.55 °C,0.01 °C,0.36 °C
CC1=C(C(=O)Nc2cc3cn[nH]c3cc2F)C(c2ccc(C(F)(F)F)cc2)CC(=O)N1 (stereo not given),0.57 °C,-0.19 °C,0.11 °C,0.54 °C,0.16 °C,0.33 °C,-0.15 °C,-0.18 °C,-0.23 °C,0 °C
O=C1NC(=O)[C@@H](c2cn3c4c(cccc24)CCC3)[C@@H]1c1c[nH]c2ccccc12 [Tivantinib (ARQ 197)],0.55 °C,0.06 °C,0.15 °C,0.17 °C,0.16 °C,0.75 °C,0.54 °C,0.43 °C,0.27 °C,0.75 °C
O=c1cc(N2CCOCC2)oc2c(-c3cccc4c3sc3ccccc34)cccc12,-0.61 °C,-1.71 °C,3.77 °C,-1.29 °C,0.08 °C,-0.64 °C,-1.62 °C,-0.49 °C,-1.28 °C,-0.72 °C
COc1ccc(CCNCc2ccc(OCc3ccc(Cl)nc3)c(OC)c2)cc1OC,0.02 °C,0.3 °C,0.52 °C,0.46 °C,0.35 °C,0.01 °C,0.48 °C,0.52 °C,-0.03 °C,-0.18 °C
CC1(C)OCCn2c1nc1c(N3CCOCC3)nc(-c3cnc(N)nc3)nc12,2.4 °C,0.54 °C,1.05 °C,0.07 °C,0.3 °C,1.06 °C,0.85 °C,0.14 °C,0.12 °C,0.62 °C
N#Cc1cnc(Nc2cc(NC[C@H]3CNCCO3)c(C(F)(F)F)cn2)cn1,0.36 °C,2.89 °C,0.47 °C,-0.18 °C,2.93 °C,0.6 °C,0.93 °C,2.58 °C,0.75 °C,5.23 °C
CC(C)N(CCC(=O)c1ccc2ccccc2c1)Cc1ccccc1,-0.06 °C,-5.16 °C,1.63 °C,-1.25 °C,-0.01 °C,0.24 °C,-2.79 °C,0.53 °C,-0.18 °C,-7.43 °C
Cc1cnc(-c2cnc(NCCNc3ccc(C#N)cn3)nc2-c2ccc(Cl)cc2Cl)[nH]1,0.25 °C and -0.35 °C,1.32 °C and 0.93 °C,0.52 °C and -0.13 °C,0.39 °C and 0.37 °C,7.39 °C and 7.4 °C,1.7 °C and 1.69 °C,0.07 °C and 1.56 °C,0.47 °C and 0.64 °C,0.25 °C and 0.6 °C,0.73 °C and 0.53 °C
COc1ccc(C(=O)Nc2sc3c(c2C(N)=O)CCCC3)cc1OC,0.61 °C,0.58 °C,0.36 °C,0.6 °C,0.19 °C,0.49 °C,0.46 °C,0.85 °C,0.45 °C,1.28 °C
CC#CC(=O)N1CCC[C@H]1c1nc(-c2ccc(C(=O)Nc3ccccn3)cc2)c2c(N)nccn12 [Acalabrutinib (ACP-196)],0.74 °C,0.55 °C,0.53 °C,0.19 °C,0.36 °C,0.47 °C,0.15 °C,0.22 °C,-0.06 °C,-0.21 °C
COc1cc(Nc2ncc(F)c(Nc3ccc4c(n3)NC(=O)C(C)(C)O4)n2)cc(OC)c1OC [R406 (free base)],0.61 °C,1.68 °C,0.13 °C,0.48 °C,5.16 °C,4.15 °C,5.87 °C,0.31 °C,0.55 °C,8.56 °C
CC1(C)OC(=O)C=C[C@]2(C)[C@H]3CC[C@@]4(C)[C@H](c5ccoc5)OC(=O)[C@H]5O[C@]54[C@]3(C)C(=O)C[C@@H]12 [Obacunone],0.06 °C,0.16 °C,0.26 °C,0.37 °C,0.35 °C,0.13 °C,-0.45 °C,0.82 °C,-0.06 °C,3 °C
O=C(c1cccc(Cl)c1F)N1CCN(Cc2cccc(Nc3nccs3)n2)CC1,0.64 °C,0.86 °C,0.24 °C,-0.45 °C,4.28 °C,0.14 °C,2.61 °C,1.3 °C,0.25 °C,4.36 °C

# From the supplement of paper PMC9694430
